Shown is part of a subset that was picked to be rich in hits.
Ba CapD inh: blocks the Bacillus anthracis CapD enzyme; purified CapD enzyme, fluorescence intensity read-out; stronger effect = lower value; hit rate 0.23% among 140,000; z-score (no concentration beside the values); in the data active = z-score mostly below about -2.9, no sharp cut-off; inactive = mostly above about -1.9
The depositor's hits bear a star.

For Cc1cc(=O)n2[nH]c(NC(=O)c3ccc(C(C)(C)C)cc3)nc2n1 the results were Ba CapD inh -0.27.
`C=CC(=O)Nc1ccc2c(c1)OCCOCCOCCOCCO2` gave Ba CapD inh 0.12.
`CCOc1cc(/C=C2\SC(=S)N(C(C(=O)O)C(C)C)C2=O)ccc1O` (centres undefined) gave Ba CapD inh -4.8*.
`CCN(CCN(C)C)S(=O)(=O)c1ccc(C(C)(C)CC)cc1` gave Ba CapD inh -0.34.
For O=C(CSc1nnc(-c2ccco2)c(-c2ccco2)n1)Nc1ccc(C(=O)O)cc1 the results were Ba CapD inh -11*.
For N#C/C(=N\Nc1cc(C(F)(F)F)cc(C(F)(F)F)c1)C(=O)c1ccco1 the results were Ba CapD inh -2.6.
COc1ccc(C2/C(=C(\O)c3ccccc3)C(=O)C(=O)N2CCN2CCOCC2)cc1 (centres undefined) was read as Ba CapD inh -0.94.
For CSc1nsc2nc(=O)c(/C=C3\C=CC(=O)C(O)=C3)c(N)n12 the results were Ba CapD inh -4.5*.
`CN(C)C=NC(=O)c1sc2cc(C(F)(F)F)cnc2c1-c1cccs1` gave Ba CapD inh -1.5.
`CSc1ncc(C(=O)N2CCN(c3ccccc3F)CC2)c(C)n1` gave Ba CapD inh -0.92.
`O=c1cc(O)c2sc(Nc3ccccc3)nc2[nH]1` gave Ba CapD inh 0.055.
For COc1ccc(/C=C(\C#N)S(=O)(=O)c2ccc(Cl)cc2)cc1 the results were Ba CapD inh -1.3.
Screening CC(C)(C)OC(=O)C(C)(C)S(=O)(=O)c1ccccn1 returned Ba CapD inh -0.58.
`Oc1ccc(C=Nc2ccc(Nc3ccccc3)cc2)c(O)c1` gave Ba CapD inh -1.8.
For O=C(O)CCCCc1cccs1 the results were Ba CapD inh 1.4.
CCSc1nnc(Cc2cc(=O)[nH]c(=O)[nH]2)n1-c1cccc(C)c1 was read as Ba CapD inh -0.18.
Screening Cc1ccc(C)n1-c1ccc(C(=O)O)cc1 returned Ba CapD inh -13*.
For Clc1ccc(-n2ncc3c2ncn2nc(-c4ccccc4)nc32)cc1 the results were Ba CapD inh 0.82.
Screening Cc1ccc(C)n1-c1ccc(C(=O)O)c(C(=O)O)c1 returned Ba CapD inh -8.4*.
Screening Cc1ccc(C)c(NC(=O)c2cccs2)c1 returned Ba CapD inh 0.76.
CNS(=O)(=O)c1ccc(F)cc1 was read as Ba CapD inh -1.3.
`N/C(=N/S(=O)(=O)c1ccc(Cl)c(Cl)c1)c1cccnc1` gave Ba CapD inh 0.71.
For CCC1CCCCN1C(=O)CSCc1ccc(Cl)cc1 (centres undefined) the results were Ba CapD inh 0.29.
CCN(CC)c1ccc(C(=O)NNC(=O)NCCNc2ccc([N+](=O)[O-])cn2)cc1 was read as Ba CapD inh 9.9.
Screening Cc1ccc(C)n1-c1sccc1C(=O)O returned Ba CapD inh -11*.
CCCN1CCN(C(=O)c2sc3nc4n(c(=O)c3c2C)CCCC4)CC1 was read as Ba CapD inh 0.71.
C/C(=N\Nc1cccc2cccnc12)C(C)(C)C was read as Ba CapD inh -0.27.
Screening CCS(=O)(=O)N1CCn2c(nc3ccccc32)C1 returned Ba CapD inh -0.86.
Screening CCN(CC)C(=O)COCC1CCCN2CCCCC12 (centres undefined) returned Ba CapD inh -0.4.
For CC1(C)CC(=O)C(C(=S)Nc2ccccc2)C(=O)C1 the results were Ba CapD inh -0.09.
Screening O=S1(=O)CC(c2ccccc2)CS(=O)(=O)C1 returned Ba CapD inh -0.69.
Screening CCOc1cc(C2C(C#N)=C(N)Oc3n[nH]c(-c4ccc5c(c4)OCO5)c32)ccc1OC(=O)c1ccco1 (centres undefined) returned Ba CapD inh 0.015.
Screening O=C(O)Cn1c(O)c(C=Nc2ccccc2)sc1=S returned Ba CapD inh -7.4*.
`CC(=O)N1C(=O)c2ccc([N+](=O)[O-])cc2C1=O` gave Ba CapD inh -0.65.
`O=c1c2c3c(sc2nc2ccc(N4CCCCC4)nn12)CCCC3` gave Ba CapD inh 0.21.
O=C(O)c1ccc2c(c1)C1C=CCC1C(c1ccc(Br)cc1)N2 (centres undefined) was read as Ba CapD inh -1.4.
For C=CCn1c(=O)c(=O)n(C(C)C)c2ccc(C(F)(F)F)cc21 the results were Ba CapD inh -0.16.
For CCOC(=O)c1c(NC(=O)c2ccc(OC)cc2)sc(C(=O)Nc2ccc(C)c(Cl)c2)c1C the results were Ba CapD inh -0.02.
`CC(C)c1cc(C(C)C)c(S(=O)(=O)NCCC(=O)O)c(C(C)C)c1` gave Ba CapD inh -0.03.
O=C1S/C(=C\c2ccc(F)cc2)C(=O)N1c1ccccc1 was read as Ba CapD inh 0.3.
Screening COc1ccc(-c2noc(N3CCc4ccccc4C3)n2)cc1 returned Ba CapD inh 0.3.
`N#C/C(=C\c1ccco1)C(=O)C1CC1` gave Ba CapD inh -4.3*.
For CCOC(=O)C1CCN(C(=O)C2c3ccccc3C(=O)N3CCc4ccccc4C23)CC1 (centres undefined) the results were Ba CapD inh -0.41.
CC(NC(=O)c1ccccc1C(=O)O)C12CC3CC(CC(C3)C1)C2 (centres undefined) was read as Ba CapD inh 0.9.
COC(=O)c1cccc(-c2ccc(/C=C3\SC(=N)N(c4nccs4)C3=O)o2)c1 was read as Ba CapD inh 0.18.
For O=C(Nc1c2c(nn1-c1ccc(F)cc1)CS(=O)(=O)C2)c1cc(Br)ccc1Cl the results were Ba CapD inh 0.44.
`CNC(=O)c1cn(-c2ccccc2)c(=O)c2ccccc12` gave Ba CapD inh 4.8.
`O=c1oc(-c2cccs2)ns1` gave Ba CapD inh -8.9*.
`COc1ccc(N(C(C)=O)S(=O)(=O)c2cc(OC)ccc2OC)cc1` gave Ba CapD inh -1.1.
CCc1ccc(C(=O)Oc2cccnc2)cc1 was read as Ba CapD inh -0.62.
For O=C(CCn1c(=O)c2ccccc2n(CC(=O)Nc2ccccc2)c1=O)NCCc1ccccc1 the results were Ba CapD inh -5.6*.
O=C(Nc1cc(C(F)(F)F)cc(C(F)(F)F)c1)c1ccc(Cl)cc1 was read as Ba CapD inh 0.53.
Screening N#Cc1ccc2c(c1)nc1c3ccc(C(=O)O)c4c(C(=O)O)ccc(c(=O)n21)c43 returned Ba CapD inh -1.1.
CN(CCO)C(=O)NCc1cccs1 was read as Ba CapD inh 0.14.
For CC[n+]1c(/C=C/N(C)c2ccccc2)sc2ccc(OC)cc21 the results were Ba CapD inh 32.
For c1ccc(-c2ncc(-c3ccncc3)c(-c3cccnc3)n2)nc1 the results were Ba CapD inh 0.085.
Cc1cc(/N=C/C=C2\N(C)c3ccccc3C2(C)C)n(CCC#N)n1 was read as Ba CapD inh -4.4*.
For O=C(CC1OC(=O)c2ccccc21)c1ccc(Cl)cc1 (centres undefined) the results were Ba CapD inh -0.43.
For Cc1ccc(/C=C2/SC(=O)N(CCC(=O)N3CCN(C)CC3)C2=O)cc1 the results were Ba CapD inh -0.82.
Screening Cc1cc(=O)oc2cc(OCC(=O)N3CCc4ccccc43)ccc12 returned Ba CapD inh -0.59.
